# Reference: PubChem BioAssay (EPA / NIEHS)
# The source made the active and inactive calls. The calls were made as follows: active = hit-call score of the fitted dose curve at least 0.9, where 1 is the maximum; inactive = score below 0.9.
# What was measured:
# Settings in all cases: mRNA level, 48 h; actives raise or lower the signal
# [1] = read-out: 3-Hydroxy-3-Methylglutaryl-CoA Synthase 2 (HMGCS2), HMGCS2 (gene 3158); experiment: LTEA_HepaRG_HMGCS2: Life Technologies and Expression Analysis (LTEA) Assay for 3-Hydroxy-3-Methylglutaryl-CoA Synthase 2 (HMGCS2) using HepaRG (AID 2283504)
# Procedure, shortened: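 Readout is HMGCS2 transcript by qRT-PCR, housekeeping-normalised (ACTB/GAPDH/POLR2A) and fitted bidirectionally against 0.5% DMSO. Differentiated HepaRG cells received chemicals 48 h, duplicate wells, eight half-log concentrations topping at 100 uM.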
# HGF (gene 3082) = experiment: LTEA_HepaRG_HGF: Life Technologies and Expression Analysis (LTEA) Assay for Hepatocyte Growth Facto (HGF) using HepaRG (AID 2283505)
# Procedure, shortened: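 HGF transcript was quantified by TaqMan qRT-PCR against three housekeeping genes after 48 h treatment of HepaRG cells. Exposure ran in duplicate over eight half-log steps topping at 100 uM in 0.5% DMSO vehicle.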
# [2] = read-out: Insulin Like Growth Factor 1 (IGF1), IGF1 (gene 3479); experiment: LTEA_HepaRG_IGF1: Life Technologies and Expression Analysis (LTEA) Assay for Insulin Like Growth Factor 1 (IGF1) using HepaRG (AID 2283506)
# Procedure, shortened: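 Endpoint: IGF1 mRNA change by qRT-PCR, housekeeping-normalized, fitted bidirectionally relative to 0.5% DMSO vehicle. Human HepaRG cells were treated 48 h in serum-free induction medium, eight half-log concentrations topping at 100 uM.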
# [3] = read-out: Intercellular Adhesion Molecule 1 (ICAM1), ICAM1 (gene 3383); experiment: LTEA_HepaRG_ICAM1: Life Technologies and Expression Analysis (LTEA) Assay for Intercellular Adhesion Molecule 1 (ICAM1) using HepaRG (AID 2283507)
# Procedure, shortened: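 ICAM1 transcript levels measured by qRT-PCR, normalized to three housekeeping genes (ACTB, GAPDH, POLR2A), after 48 h chemical exposure of HepaRG cells. Duplicate eight-point half-log series from 100 uM in 0.5% DMSO; gain or loss fitted against vehicle.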
# [4] = read-out: Insulin-like growth factor-binding protein 1 (IGFBP1), IGFBP1 (gene 3484); experiment: LTEA_HepaRG_IGFBP1: Life Technologies and Expression Analysis (LTEA) Assay for Insulin-like growth factor-binding protein 1 (IGFBP1) using HepaRG (AID 2283508)
# Procedure, shortened: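 Read-out is qRT-PCR transcript level normalized to three housekeeping genes, fitted in both directions against 0.5% DMSO. Differentiated HepaRG cells received eight half-log concentrations (top 100 uM) in duplicate for 48 h in serum-free induction medium.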
# [5] = read-out: Interleukin 6 (IL6), IL6 (gene 3569); experiment: LTEA_HepaRG_IL6: Life Technologies and Expression Analysis (LTEA) Assay for Interleukin 6 (IL6) using HepaRG (AID 2283509)
# Procedure, shortened: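 qRT-PCR read-out of IL6 transcript, normalized to three housekeeping genes, after 48 h chemical exposure of HepaRG cells; 8-point half-log series, top 100 uM, 0.5% DMSO vehicle. Bidirectional curve fitting against DMSO baseline.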
# [6] = read-out: Interleukin 6 Receptor (IL6R), IL6R (gene 3570); experiment: LTEA_HepaRG_IL6R: Life Technologies and Expression Analysis (LTEA) Assay for Interleukin 6 Receptor (IL6R) using HepaRG (AID 2283510);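 as to AC50: differentiated human HepaRG liver cells in serum-free induction medium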
# Procedure, shortened: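 In this HepaRG screen, test chemicals act on cells for 48 h at up to 100 uM (eight half-log points, duplicate wells). IL6R expression is quantified by qRT-PCR after normalization to ACTB, GAPDH and POLR2A, with DMSO as baseline.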
# [7] = read-out: Keratin 19 (KRT19), KRT19 (gene 3880); experiment: LTEA_HepaRG_KRT19: Life Technologies and Expression Analysis (LTEA) Assay for Keratin 19 (KRT19) using HepaRG (AID 2283512)
# Procedure, shortened: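 KRT19 transcript measured by TaqMan qRT-PCR, referenced to three housekeeping genes, after HepaRG cells received test chemicals for 48 h. Eight half-log concentrations, top 100 uM, 0.5% DMSO vehicle; increases and decreases both fitted.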
# [8] = read-out: JUN Transcription Factor, JUN (gene 3725); experiment: LTEA_HepaRG_JUN: Life Technologies and Expression Analysis (LTEA) Assay for JUN Transcription Factor using HepaRG (AID 2283513)
# Procedure, shortened: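 Gene-expression endpoint: JUN mRNA (qRT-PCR, normalized to three reference genes) in HepaRG cultures treated 48 h with chemicals, duplicate wells, 100 uM maximum with half-log dilutions; bidirectional fitting relative to 0.5% DMSO.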
# [9] = read-out: Potassium channel subfamily K member 1 (KCNK1), KCNK1 (gene 3775); experiment: LTEA_HepaRG_KCNK1: Life Technologies and Expression Analysis (LTEA) Assay for Potassium channel subfamily K member 1 (KCNK1) using HepaRG (AID 2283511)
# Procedure, shortened: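 HepaRG, 48 h exposure, 8-pt half-log series top 100 uM, 0.5% DMSO vehicle, duplicates. Readout: KCNK1 transcript by qRT-PCR (Fluidigm array), housekeeping-normalized; bidirectional curve fit relative to DMSO baseline.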
compound,measurement,setting,value
CN(C)C(=O)NC1(c2ccccc2)CCN(CC[C@@]2(c3ccc(F)c(F)c3)CN(C(=O)c3ccccc3)CCO2)CC1,AC50,[1],47 µM (active)
same,outcome,HGF (gene 3082),inactive
same,AC50,[2],15.7 µM (active)
same,outcome,[3],inactive
same,outcome,[4],inactive
same,outcome,[5],inactive
same,outcome,[6],inactive
same,AC50,[7],27 µM (active)
same,outcome,[8],inactive
CC1=C(C)S(=O)(=O)CCS1(=O)=O,outcome,[1],inactive
same,outcome,HGF (gene 3082),inactive
same,AC50,[2],50 µM (active)
same,outcome,[3],inactive
same,outcome,[4],inactive
same,outcome,[5],inactive
same,outcome,[6],inactive
same,AC50,[7],76.6 µM (active)
CC(N)=O,outcome,[1],inactive
same,outcome,[2],inactive
same,outcome,[3],inactive
same,outcome,[4],inactive
same,outcome,[5],inactive
same,outcome,[6],inactive
same,outcome,[9],inactive
same,outcome,[7],inactive
CC(C)c1cccc(C(C)C)c1NC(=O)NS(=O)(=O)c1cc(C(C)(C)O)co1,AC50,[1],62 µM (active)
same,outcome,HGF (gene 3082),inactive
same,AC50,[2],50 µM (active)
same,outcome,[3],inactive
same,outcome,[4],inactive
same,outcome,[5],inactive
same,outcome,[6],inactive
same,outcome,[7],inactive
same,outcome,[8],inactive
CN(C)CCCN1c2ccccc2Sc2ccc(Cl)cc21,AC50,[1],68.6 µM (active)
same,outcome,HGF (gene 3082),inactive
same,AC50,[2],77.7 µM (active)
same,AC50,[3],77.7 µM (active)
same,AC50,[4],72.8 µM (active)
same,AC50,[5],77 µM (active)
same,AC50,[6],44.7 µM (active)
same,AC50,[7],82.9 µM (active)
same,AC50,[8],94 µM (active)
COC(=O)CCCC(=O)OC,outcome,[1],inactive
same,outcome,HGF (gene 3082),inactive
same,outcome,[2],inactive
same,outcome,[3],inactive
same,outcome,[4],inactive
same,outcome,[5],inactive
same,outcome,[6],inactive
same,outcome,[7],inactive
same,outcome,[8],inactive
O=C(O)c1cccnc1,outcome,[1],inactive
same,outcome,[2],inactive
same,outcome,[3],inactive
same,outcome,[4],inactive
same,outcome,[5],inactive
same,outcome,[6],inactive
same,outcome,[9],inactive
same,outcome,[7],inactive
same,outcome,[8],inactive
CC(=O)S[C@H](C(=O)N[C@H]1Cc2ccccc2[C@H]2CCC[C@@H](C(=O)O)N2C1=O)C(C)C,outcome,[1],inactive
same,outcome,HGF (gene 3082),inactive
same,outcome,[2],inactive
same,outcome,[3],inactive
same,outcome,[4],inactive
same,outcome,[5],inactive
same,outcome,[6],inactive
same,outcome,[7],inactive
same,outcome,[8],inactive
CCCCc1nc2cccnc2n1Cc1ccc(-c2ccccc2-c2nnn[nH]2)cc1,outcome,[1],inactive
same,outcome,HGF (gene 3082),inactive
same,AC50,[2],50 µM (active)
same,outcome,[3],inactive
same,outcome,[4],inactive
same,outcome,[5],inactive
same,outcome,[6],inactive
same,outcome,[8],inactive
Nc1nc(=S)c2[nH]cnc2[nH]1,AC50,[1],7.48 µM (active)
same,outcome,HGF (gene 3082),inactive
same,AC50,[2],20.5 µM (active)
same,outcome,[3],inactive
same,outcome,[4],inactive
same,AC50,[5],14.8 µM (active)
same,AC50,[6],8.69 µM (active)
same,outcome,[7],inactive
same,AC50,[8],7.57 µM (active)
CCc1cc(C2=C(C(=O)O)N(c3ccccc3C(F)(F)F)S(=O)(=O)c3ccccc32)cc2c1OCO2,AC50,[1],81.4 µM (active)
same,outcome,HGF (gene 3082),inactive
same,outcome,[2],inactive
same,AC50,[3],50 µM (active)
same,AC50,[4],75.4 µM (active)
same,AC50,[5],78.5 µM (active)
same,outcome,[6],inactive
same,AC50,[7],9.92 µM (active)
same,outcome,[8],inactive
CN(C)CCCN(C)CCCN(C)C,outcome,[1],inactive
same,outcome,HGF (gene 3082),inactive
same,outcome,[2],inactive
same,outcome,[3],inactive
same,outcome,[4],inactive
same,outcome,[5],inactive
same,outcome,[6],inactive
same,outcome,[7],inactive
same,outcome,[8],inactive
CCOCCOCCO,outcome,[1],inactive
same,outcome,HGF (gene 3082),inactive
same,outcome,[2],inactive
same,outcome,[3],inactive
same,outcome,[4],inactive
same,outcome,[5],inactive
same,outcome,[6],inactive
same,outcome,[7],inactive
same,outcome,[8],inactive
NC(=Nc1ccccc1)Nc1ccccc1,outcome,[1],inactive
same,outcome,HGF (gene 3082),inactive
same,outcome,[2],inactive
same,outcome,[3],inactive
same,AC50,[4],13.2 µM (active)
same,outcome,[5],inactive
same,outcome,[6],inactive
same,outcome,[7],inactive
same,outcome,[8],inactive
OCC(CO)n1cnc(-c2ccc(F)cc2)c1-c1ccnc(Oc2ccccc2)n1,outcome,[1],inactive
same,outcome,HGF (gene 3082),inactive
same,outcome,[2],inactive
same,outcome,[3],inactive
same,outcome,[4],inactive
same,outcome,[5],inactive
same,outcome,[6],inactive
same,outcome,[7],inactive
same,outcome,[8],inactive
